Experimental findings from PubChem BioAssay (NCATS) are described below.

The structures appear in SMILES notation. Inconclusive results are not listed. Activity calls are given as the source filed them. Calls follow the shape of the dose curve; as a rule, active = well fitted cell-killing curve with a large enough effect; inconclusive = small, poorly fitted or top-dose-only effect, or effect the other way; inactive = no such curve, though single readings can be large or run the other way.
Potency is read from the fitted curve at half-maximal effect.

A short description of this assay: Quantitative High-Throughput drug screen in 47 multiple myeloma cell lines against the NCATS MIPE library collection: MOLP8_DSMZ cell viability assay (AID 1918977). Also: nearly all actives have a fitted effect of over 45% in size. Particulars: MOLP8 myeloma viability, CellTiter-Glo ATP luminescence, 48 h; series mostly up to 45.8 µM. An excerpt:
PI: Beverly A. Mock Ph.D.
Laboratory of Cancer Biology and Genetics,
Center for Cancer Research, National Cancer Institute,
National Institute of Health, Bethesda, Maryland
Drug resistance and disease progression are common in multiple myeloma (MM) patients, underscoring the need for new therapeutic combinations. […] We hypothesized that effective combinations would reduce MYC expression and enhance p16 activity. […] These preclinical data identify potentially useful drug combinations for evaluation in drug-resistant MM and reveal potential mechanisms of combined drug sensitivity.
Described herein is the primary MIPE qHTS used to cherrypick compounds. Validated compounds were then further tested for potential synergistic activiy.
[1] Peat TJ, Gaikwad SM, Dubois W, Gyabaah-Kessie N, Zhang S, Gorjifard S, Phyo Z, Andres M, Hughitt VK, Simpson RM, Miller MA, Girvin AT, Taylor A, Williams D, D'Antonio N, Zhang Y, Rajagopalan A, Flietner E, Wilson K, Zhang X, Shinn P, Klumpp-Thomas C, McKnight C, Itkin Z, Chen L, Kazandijian D, Zhang J, Michalowski AM, Simmons JK, Keats J, Thomas CJ, Mock BA. Drug combinations identified by high-throughput screening promote cell cycle transition and upregulate Smad pathways in myeloma. Cancer Lett. 2023 Aug 1;568:216284. doi: 10.1016/j.canlet.2023.216284. Epub 2023 Jun 24. PMID: 37356470; PMCID: PMC10408729.
SEQUENCE No. (e.g., 1, 2, 3, etc.); […] (e.g., Cells, Incubation, Reagent, etc.); VALUE and DESCRIPTION.
1; Cells; 5 uL; white, solid bottom 1536-well Greiner assay plate.
2; Compounds; 23 nL; Kalypsis pin tool (Wako USA) equipped with a 1536-well pin head to transfer to the assay plates.
3; Incubation; 48 hours; 37C incubation.
4; Reagent;5uL; CellTiter Glo (Promega).
5; Detector; 425V; Luminescence; Viewlux PerkinElmer.
NOTES (numbers refer to Sequence numbers above)
1. The cell-based screening methods employed in this study were like those previously published. Briefly, the corresponding myeloma cell lines were screened in 1,536-well plates with 500 cells, 5-uL per well for inhibition of cell viability (assessed by measuring ATP levels with CellTiterGlo).
2. NCATS MIPE 4.0 library of approved and investigational drugs were added using the Kalypsis pin tool. Wells treated with DMSO only for 100% viability and media only for 0% viability were used as controls.
3. The assay plates were covered and incubated for 48 hours in a 37C, 5% CO2 incubator with controlled humidity.
4. After 48 hours, CellTilter-GloTM luminescent substrate mix (Promega) reagent was added to the assay plate and plates we incubated for 5 min at room temperature.
5. Signal was measured as median relative luminescence units on a ViewLux (PerkinElmer) multiplate reader.
[1] Heske CM, Davis MI, Baumgart JT, Wilson K, Gormally MV, Chen L, Zhang X, Ceribelli M, Duveau DY, Guha R, Ferrer M, Arnaldez FI, Ji J, Tran HL, Zhang Y, Mendoza A, Helman LJ, Thomas CJ. Matrix Screen Identifies Synergistic Combination of PARP Inhibitors and Nicotinamide Phosphoribosyltransferase (NAMPT) Inhibitors in Ewing Sarcoma. Clin Cancer Res. 2017 Dec 1;23(23):7301-7311. doi: 10.1158/1078-0432.CCR-17-1121. Epub 2017 Sep 12. PMID: 28899971; PMCID: PMC6636827.
In general terms: ATP-based viability assays read luminescence as a measure of living cells.
Consider `NS(=O)(=O)c1cc(Cl)c(Cl)c(S(N)(=O)=O)c1`, for which the Potency entry was “inactive”.
For the compound `Cc1cc(NC(=O)Nc2ccc(N(C)C)cc2)c2cc(F)cc(F)c2n1`, the Potency was 23.5 µM (active).
For `CN1CC(=O)NC1=NC(=O)Nc1cccc(Cl)c1`, the Potency is 10.5 µM (active).
As for `O=C(c1ccc(C(=O)N2CCC(N3CCCC3)CC2)c(Nc2ccccc2)c1)N1CCC(N2CCCC2)CC1`, the Potency entry is “inactive”.
The entry for `CC=C(C(=CC)c1ccc(O)cc1)c1ccc(O)cc1` is “inactive”; for `C[C@@H]1C[C@H]2[C@@H]3CCC4=CC(=O)C=C[C@]4(C)[C@@]3(F)[C@@H](O)C[C@]2(C)[C@@]1(O)C(=O)CO` it is “inactive”.
In the case of `OC[C@H]1O[C@@H](Oc2ccc(O)cc2)[C@H](O)[C@@H](O)[C@H]1O`, the Potency result was “inactive”.
In the case of `CC[C@]1(O)C[C@H]2CN(CCC3=c4ccccc4=N[C]3[C@@](C(=O)OC)(c3cc4c(cc3OC)N(C)[C@H]3[C@@](O)(C(N)=O)[C@H](O)[C@]5(CC)C=CCN6CC[C@]43[C@@H]65)C2)C1`, the Potency was 0.148 µM (active).
In the case of `Cc1ccccc1-n1c(Cn2nc(-c3cccc(O)c3)c3c(N)ncnc32)nc2cccc(C)c2c1=O` it was 5.9 µM (active).
The figure for `Cc1cccc(Nc2nc(N[C@@H]3CCCC[C@H]3N)ncc2C(N)=O)c1` is 14.8 µM (active); for `CCCCCCOC(=O)N=C(N)c1ccc(NCc2nc3cc(C(=O)N(CCC(=O)OCC)c4ccccn4)ccc3n2C)cc1` it is 20.9 µM (active); for `CN(C)CCN(C)C(=O)c1ccc(NC(=O)Nc2ccc(-c3nc(N4CCOCC4)c4ccn(CC(F)(F)F)c4n3)cc2)cc1` it is 0.0066 µM (active).
In the case of `CCC(c1ccc(O)cc1)C(CC)c1ccc(O)cc1` (stereo not given) it was “inactive”; in that of `Cn1c(=O)c(-c2c(Cl)cccc2Cl)cc2cnc(Nc3cccc(C(=O)O)c3)nc21`, 2.09 µM (active).
On to `C=CCc1cccc(C=NNC(=O)CN2CCN(Cc3ccccc3)CC2)c1O`, for which the Potency was 6.62 µM (active).
As for `Oc1cc(O)cc(C=Cc2ccc(O)c(O)c2)c1`, the Potency is 18.7 µM (active).
The entry for `COC(=O)[C@H](c1ccccc1Cl)N1CCc2sccc2C1` is “inactive”; for `CN1CCC(COc2cnc(-c3cccc(Cn4nc(-c5cccc(C#N)c5)ccc4=O)c3)nc2)CC1` it is “inactive”.
The entry for `O=C(CO)N1CCC(c2[nH]nc(-c3ccc(Cl)cc3)c2-c2ccncn2)CC1` is “inactive”; for `C[C@@H]1O[C@@H](O[C@H]2CC[C@@]3(C)[C@H](CC[C@@H]4[C@H]3C[C@@H](O)[C@]3(C)[C@@H](C5=CC(=O)OC5)CC[C@]43O)C2)C[C@H](O)[C@@H]1O[C@H]1C[C@H](O)[C@H](O[C@H]2C[C@H](O)[C@@H](O)[C@@H](C)O2)[C@H](C)O1` (stereo in doubt) it is 0.152 µM (active).
In the case of `CC(=O)N1CCN(c2ccc(OCc3nn(C)c(C)c3-c3cccc4c(CCCOc5cc(C)c(Cl)c(C)c5)c(C(=O)O)n(Cc5cccnc5)c34)cc2)CC1` it was 20.9 µM (active); in that of `CCC[C@H](Nc1nc(-c2ccc(NC(=O)NCC)c(OC)c2)ncc1C)c1cccnc1`, 0.0662 µM (active); in that of `CC(C)(C)c1nc(-c2cccc(NS(=O)(=O)c3c(F)cccc3F)c2F)c(-c2ccnc(N)n2)s1`, 5.9 µM (active).
For `CS(=O)(=O)c1ccc(C2=C(c3ccccc3)C(=O)OC2)cc1`, the Potency entry was “inactive”.
Turning to `COc1cc(C=CC(=O)O)ccc1O`, the Potency entry was “inactive”.
In the case of `COc1ccc2nc3cc(Cl)ccc3c(Nc3cc(CN4CCCC4)c(O)c(CN4CCCC4)c3)c2n1` it was 16.6 µM (active); in that of `C#CCN(C)CC1=Cc2ccccc2Oc2ccccc21`, “inactive”.
In the case of `C[C@H]1COC2=C1C(=O)C(=O)c1c2ccc2c1CCCC2(C)C` it was 20.9 µM (active); in that of `Cc1ccc2c(c1)c1c(n2CCc2ccc(C)nc2)CCN(C)C1`, “inactive”.
With `CCC(=O)N1CCN(c2ccc(-n3c(=O)ccc4cnc5ccc(-c6cnc7ccccc7c6)cc5c43)cc2C(F)(F)F)CC1`, the Potency is 0.0332 µM (active).
In the case of `O=C(Nc1ncc(SCCN2CCCC2)s1)[C@]1(c2ccc(S(=O)(=O)C3CC3)cc2)C[C@@H]1C1CCCCC1` it was 16.6 µM (active); in that of `CCN(CC)CCCCNc1nc2cc(Cl)c(Cl)cc2nc1-c1ccc(-c2cccs2)s1`, 8.33 µM (active); in that of `NC[C@H]1O[C@H](O[C@@H]2[C@@H](O)[C@@H](O[C@H]3O[C@H](CO)[C@@H](O)[C@H](N)[C@@H]3O)[C@H](N)C[C@@H]2N)[C@H](O)[C@@H](O)[C@H]1O`, “inactive”.
The figure for `CC(C)N(CCCNC(=O)Nc1ccc(C(C)(C)C)cc1)C[C@H]1O[C@@H](n2cc(Br)c3c(N)ncnc32)[C@H](O)[C@H]1O` is 18.7 µM (active); for `O[C@@H](COc1cccc2ncccc12)CN1CCN(C2c3ccccc3[C@@H]3[C@H](c4ccccc42)C3(F)F)CC1` (stereo not given in full) it is 23.5 µM (active).
The figure for `CCC(C)SSc1ncc[nH]1` (stereo not given) is 4.18 µM (active); for `COc1cc2nc(-c3cc(F)ccc3O)nc(N[C@@H]3CNC[C@@H]3C(C)(C)O)c2cc1OC` it is 5.9 µM (active).
On to `C[C@]12C=CC(=O)C=C1CC[C@@H]1[C@@H]2[C@@H](O)C[C@@]2(C)[C@@H]1CC[C@]2(O)C(=O)CO`, for which the Potency is 0.0743 µM (active).
In the case of `CCCCn1c(=O)n(Cc2ccccc2F)c(=O)c2[nH]c(Cc3ccc(NC(C)=O)cc3)nc21` it was “inactive”; in that of `O=c1[nH]c(=O)n([C@H]2C[C@@H](O)[C@@H](CO)O2)cc1I`, “inactive”.
